Hits are enriched below; roughly 2.9% of the tested compounds scored in any of these assays.
Rev-erbA mod: modulators of Rev-erb alpha DNA binding, primary screen, biochemical, FITC-DNA, fluorescence polarization, uHTS; Rev-erbα–FITC-DNA binding, 90 min; AID 1259318, 2017; Nuclear receptor subfamily 1 group D member 1 (Homo sapiens), P20393; hit rate 0.79% among 370,000; activity, % at 10 µM;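 active = activity above about 14%, limit read from the data; passing the limit was not always enough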;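 also: 0% = DMSO wells with 35 nM protein and 100% = DMSO wells with 750 nM protein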
Target sequence (P20393 whole entry, looked up): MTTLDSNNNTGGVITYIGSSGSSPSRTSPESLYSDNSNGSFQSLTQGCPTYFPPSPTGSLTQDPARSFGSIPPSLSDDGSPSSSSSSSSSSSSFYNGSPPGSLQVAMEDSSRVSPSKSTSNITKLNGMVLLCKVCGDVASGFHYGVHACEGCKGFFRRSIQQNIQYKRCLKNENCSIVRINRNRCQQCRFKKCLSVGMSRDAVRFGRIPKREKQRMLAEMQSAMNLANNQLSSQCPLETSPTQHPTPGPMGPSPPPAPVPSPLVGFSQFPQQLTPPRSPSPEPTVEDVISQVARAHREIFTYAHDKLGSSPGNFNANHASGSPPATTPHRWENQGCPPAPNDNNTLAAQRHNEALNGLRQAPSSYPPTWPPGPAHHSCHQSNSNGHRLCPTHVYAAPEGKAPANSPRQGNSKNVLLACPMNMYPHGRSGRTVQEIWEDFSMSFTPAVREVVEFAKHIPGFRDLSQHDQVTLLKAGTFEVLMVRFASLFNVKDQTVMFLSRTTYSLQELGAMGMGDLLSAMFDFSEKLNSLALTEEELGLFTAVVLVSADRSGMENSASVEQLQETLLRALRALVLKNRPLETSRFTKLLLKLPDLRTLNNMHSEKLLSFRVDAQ
RAM network inh: inhibitors of the yeast RAM network, primary screen, dse1pr::URA3 reporter, 5-FOA selection; S. cerevisiae dse1pr::URA3 reporter, 5-FOA growth OD615, 2 d; analog-sensitive cbk1-as2 kinase mutant strain; AID 868, 2007; hit rate 1.8% among 190,000; inhibition, % at 50 µM;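 active = inhibition above a set limit, 3 SD over mean compound inhibition, cut at about 8.4% in these data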;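 also: 0% = DMSO-only wells with no growth and 100% = 10 µM 1-NA-PP1 full growth; inhibition rescues growth on 5-FOA so higher OD means more RAM inhibition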
SKN-1 block: suppressors of acrylamide-induced Pgst-4::GFP reporter in worms, primary screen, SKN-1 inhibitor project, whole organism, uHTS, GFP/RFP fluorescence ratio, strain VP596 | C. elegans VP596 Pgst-4::GFP/RFP ratio, 24 h | inhibition, % at 21.8 µM | hit rate 0.49% among 360,000 | AID 624304, 2012;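 active = interference check ratio from 0.5 to 1.5 plus GFP to RFP signal ratio inhibition reaching or exceeding a fixed threshold, cut at about 30% in these data, passing the limit was not always enough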
EP2 mod: EP2 receptor modulators, cAMP readout, primary screen, cell-based, HTRF cAMP, PGE2 stimulation; induction, % at 25 µM; hit rate 0.83% among 260,000; Prostaglandin E2 receptor EP2 subtype (Homo sapiens), P43116; EP2-expressing cells, cAMP HTRF FRET, PGE2 co-stimulation; AID 940, 2007;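 active = compounds whose cAMP rise, as percent of the full-agonist control response, exceeds 60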;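 also: rat C6 glioma line stably carrying human EP2 under a CMV promoter; the protocol text gives 20 µM as final concentration; 100% = response of wells given 1 µM PGE2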
EP2 antag: human EP2 receptor antagonists, primary screen, TR-FRET cAMP, C6 glioma cells. C6 glioma cells expressing human EP2; cells stimulated with saturating PGE2. inhibition, % at 25 µM. hit rate 0.52% among 260,000;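 active = percent inhibition above 40 after rounding to a whole number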;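 also: rat C6 glioma host cells with rolipram phosphodiesterase inhibitor present; the protocol text gives 20 µM as final concentration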
PG9 binder: binders of HIV-1 gp120 antibody PG9, primary screen, biochemical, TR-FRET. TR-FRET gp120-PG9 antibody binding. inhibition, % at 6.7 µM. hit rate 0.43% among 360,000. AID 624416, 2012; in the data active = inhibition above about 8.5%
RAM efflux-def: 5-FOA growth of efflux-deficient control yeast, dose response, counter-screen for RAM network inhibitor project, S. cerevisiae, OD615 | shares compounds with RAM network inh | S. cerevisiae efflux-deficient reporter strain, 5-FOA growth OD615, 2 days | max inhibition, % | 1,200 tested, under 10 active | AID 1305, 2008; call rule not given here;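 also: plate controls were vehicle for no effect and reference inhibitor for full effect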
EP2 cAMP induct: cAMP induction in EP2, EP4, beta2-AR and parental cells, confirmation, counter-screen for EP2 modulator project, cell-based, five parallel assays, C6 glioma, HEK293 | shares compounds with EP2 mod | cAMP HTRF induction; plus low (about EC15) PGE2 agonist | calls only at 20 µM (by protocol) | hit rate 47% among 1,300;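 active = cAMP induction above 50% in the main assay while under 30% in all four parallel counter assays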;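 also: rat C6 glioma cells stably expressing human EP2 receptor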
PG9 binder conf: binders of anti-gp120 antibody PG9, confirmation, biochemical, TR-FRET | shares compounds with PG9 binder | TR-FRET PG9 antibody binding | inhibition, % at 6.7 µM | hit rate 90% among 1,500 | AID 651571, 2012; in the data active = inhibition above about 9%
PGV04 Ab binding: binders of control antibody PGV04, counter-screen for PG9 antibody binder project, biochemical, TR-FRET, distinct HIV envelope site | TR-FRET PGV04 antibody-gp120 binding | shares compounds with PG9 binder | inhibition, % at 6.7 µM | hit rate 95% among 1,500; in the data active = inhibition above about 9.5%
NR1D1 mod conf: modulators of Rev-erb alpha DNA binding, confirmation, biochemical, FITC-DNA, fluorescence polarization, single point; hit rate 61% among 3,000; activation, % at 25 µM; 90 min; shares compounds with Rev-erbA mod;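 active = activation at or above a set limit, or at least 3 SD above the negative control mean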;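 also: 0% = 35 nM protein with DMSO and 100% = 750 nM protein high control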
RORg counter: modulation of RORgamma DNA binding, dose response, counter-screen for Rev-erb alpha modulator project, biochemical, fluorescence polarization, FITC-DNA | shares compounds with Rev-erbA mod | purified RORgamma protein-FITC-DNA binding | IC50, µM | hit rate 8% among 910 | AID 1259320, 2017;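 active = Compounds whose fitted half-maximal concentration for disrupting protein-DNA binding is below 10 micromolar; the record names Rev-erb in its text, so the target is in doubt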
The depositor's hits bear a star; i = inactive; . = no result shown.

SMILES | Rev-erbA mod | RAM network inh | SKN-1 block | EP2 mod | EP2 antag | PG9 binder | RAM efflux-def | NR1D1 mod conf | others
O=C(O)/C=C/C(=O)Nc1ccc(S(=O)(=O)N2CCCCC2)cc1 | . | . | . | 10 | 19 | . | . | .
CC(=O)NC1(c2ccc(F)cc2)CCN(Cc2cc3c(cc2C)OCO3)CC1 | . | . | . | 10 | 3 | . | . | .
CCCCN1C(=O)/C(=C/C=C2\SCCN2C)SC1=S | 126* | 13* | 48* | -60 | 4 | -2 | 2 | 47* | RORg counter=>40
C=C(C)COc1ccccc1CN1CCC(NC(C)=O)(c2ccc(F)cc2)CC1 | . | . | . | -33 | 6 | . | . | .
Cc1cc(C)c2nc(/N=C(\N)NC(=O)Nc3ccccc3)nc(C)c2c1 | 4 | 1 | 13 | 8 | 11 | -1 | . | .
CC1=CCc2c(cc3oc(C)cc(=O)c3c2O)OC1 | . | . | . | 52 | 4 | . | . | . | EP2 cAMP induct=i
COc1ccc(-c2ccc(-c3noc(-c4ccccc4)n3)c(OC)n2)cc1 | 22* | 13* | 2 | 19 | 15 | -2 | 5 | 18*
COc1ccc(-n2c(CCc3ccccc3)nnc2SCC(=O)c2ccccc2)cc1 | 0 | 3 | 6 | 52 | 15 | 0 | . | . | EP2 cAMP induct=i
CCCCSc1nc(SCC(=O)NCc2ccco2)c2c3c(sc2n1)COC(C)(CC)C3 (stereo not drawn) | 40* | 14* | 15 | 24 | 5 | 12* | 7 | 28* | PG9 binder conf=10*;PGV04 Ab binding=17*
CCc1nnc(NS(=O)(=O)c2ccc(NC(=S)NC(=O)/C=C/c3ccc([N+](=O)[O-])cc3)cc2)s1 | -9 | . | 2 | -59 | 5 | -1 | . | .
CCNc1ccc2noc3c2c1C(=O)c1ccccc1-3 | 49* | 20* | 54 | 40 | 16 | 2 | 9 | 57* | RORg counter=>40
O=C(CSc1ncccn1)Nc1ncc(Cc2ccc(Cl)cc2Cl)s1 | . | . | . | -72 | 7 | . | . | .
Cc1ccc2nc(-c3ccc(NC(=O)CSc4nccc(=O)[nH]4)cc3)sc2c1 | 10 | 12* | 3 | -38 | 13 | 12* | 3 | . | PG9 binder conf=11*;PGV04 Ab binding=36*
Clc1ccc(/C=N\Nc2ccccc2)cc1 | -1 | . | 3 | 25 | 6 | -2 | . | .
CCCSc1nc(SCC(=O)NCc2ccccc2)c2c3c(sc2n1)COC(C)(CC)C3 (stereo not drawn) | 77* | 12* | -24 | 31 | 8 | 2 | 2 | 78* | RORg counter=>40
COc1cc2cc(Br)cc(Br)c2nc1C | 37* | 3 | 23 | 78* | 14 | 47* | . | 22* | EP2 cAMP induct=i;PG9 binder conf=40*;PGV04 Ab binding=54*

High-throughput results (PubChem)
